This is a sample that favours compounds with a hit; in the whole collection about 1.4% have one here.
SARS PLpro yeast: blocks SARS-CoV papain-like protease in a yeast assay | S. cerevisiae expressing SARS-CoV PLpro, growth rescue | Potency, µM (titrated, usually from 32.9 µM), for the others: top-dose activity, positive = growth rescue, hits mostly activators | 0.19% of 330,000 active; calls by dose curve; also: 0% is about no effect; nearly all actives have a fitted effect of over 55% in size
AmpC detergent: AmpC beta-lactamase inhibition with detergent present; 0.041% of 370,000 active; Potency, µM (top dose mostly 114 µM), for the others: at the top dose activity change, negative = inhibition, usual class: inhibitors; AmpC hydrolysis of nitrocefin, absorbance 480 nm, 0.01% Triton;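 also: 0% = no-compound wells and -100% = no-enzyme wells; nearly all actives have a fitted effect of over 25% in size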
Target sequence (P00811 whole entry, looked up): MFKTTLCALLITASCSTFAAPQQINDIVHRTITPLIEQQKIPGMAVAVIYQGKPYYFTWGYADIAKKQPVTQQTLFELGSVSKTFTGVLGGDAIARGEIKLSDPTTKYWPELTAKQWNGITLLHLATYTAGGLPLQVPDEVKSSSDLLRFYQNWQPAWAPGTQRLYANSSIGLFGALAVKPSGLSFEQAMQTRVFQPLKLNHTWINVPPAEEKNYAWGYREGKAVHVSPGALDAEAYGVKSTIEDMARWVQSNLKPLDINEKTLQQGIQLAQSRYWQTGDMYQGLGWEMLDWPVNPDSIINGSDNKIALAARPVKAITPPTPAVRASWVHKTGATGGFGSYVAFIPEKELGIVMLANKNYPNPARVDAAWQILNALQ
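20 mM phosphate pH 7.0 + 0.01% (detergent screen) or 0.0001% Triton X-100; 5.3 nM AmpC reagent; cpd preinc 15 min RT; nitrocefin (800 uM stock) to start; A480 q20 s × 4 min; Activity was normalised to no-enzyme and no-compound control wells.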
AmpC inh no detg: inhibitors of E. coli AmpC beta-lactamase without detergent. AmpC nitrocefin hydrolysis, absorbance 480 nm, 0.0001% Triton. Potency, µM (doses to about 57.1 µM), without a hit: top-dose activity change, negative = inhibition, actives largely listed as inhibitors. 0.52% of 330,000 active. AID 485341;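 also: plate controls were no compound for no effect and no enzyme for full effect; nearly all actives have a fitted effect of over 20% in size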
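20 mM phosphate pH 7.0 + 0.01% (detergent screen) or 0.0001% Triton X-100; 5.3 nM AmpC reagent; cpd preinc 15 min RT; nitrocefin (800 uM stock) to start; A480 q20 s × 4 min; Activity was normalised to no-enzyme and no-compound control wells.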
FBPA Giardia inh: inhibitors of Giardia lamblia fructose-1,6-bisphosphate aldolase | A8B2U2 | purified Giardia FBPA | Potency, µM (titrated, usually from 59.6 µM), for inactives: at the top dose activity, negative = inhibition, most hits filed as inhibitors | 0.71% of 290,000 active | AID 2451; also: % is scaled to controls: 0 for no effect and ±100 for the full control effect; nearly all actives have a fitted effect of over 55% in size
Target sequence (A8B2U2 whole entry, looked up): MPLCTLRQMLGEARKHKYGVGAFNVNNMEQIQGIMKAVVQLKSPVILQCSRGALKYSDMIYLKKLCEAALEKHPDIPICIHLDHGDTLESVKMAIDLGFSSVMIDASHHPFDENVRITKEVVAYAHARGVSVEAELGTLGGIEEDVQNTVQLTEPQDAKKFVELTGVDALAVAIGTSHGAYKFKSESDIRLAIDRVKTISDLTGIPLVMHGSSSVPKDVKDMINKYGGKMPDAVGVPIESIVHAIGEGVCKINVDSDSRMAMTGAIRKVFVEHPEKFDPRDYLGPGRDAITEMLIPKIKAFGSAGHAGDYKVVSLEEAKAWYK
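Giardia FBPA (40 nM reagent) was preincubated 10 min at RT with compound (up to 57.5 uM final), then substrate plus GAPDH/TPI/NAD/arsenate coupling system with diaphorase/resazurin was added; resorufin fluorescence (525/598 nm) was read after 20 min.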
NS1 function inh: inhibitors of influenza NS1 protein function. 0.4% of 270,000 active. Potency, µM (top dose mostly 46.1 µM), without a hit: at the highest dose activity, positive = more growth; calls by dose curve; also: actives are rising curves; nearly all actives have a fitted effect of over 50% in size
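Read-out: OD600 growth recovery of NS1-expressing budding yeast. Cells grown overnight at 30C in -URA glucose medium, washed, resuspended and diluted 1:100 in 2% galactose assay medium, pH 6.0. Same strain lacking NS1 served as positive control.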
Active calls of the source: *; [ ] = remark or other dose. Unless noted, calls follow the shape of the dose curve; as a rule, active = well fitted curve in the direction sought with a large enough effect; inconclusive = small, poorly fitted or top-dose-only effect, or another doubt; inactive = no such curve, though single readings can be large; an effect the other way counts as inactive or inconclusive. Potency is read from the fitted curve at half-maximal effect.

For NC(=O)C1CCN(C(=O)c2cccc(CN3C(=O)c4ccccc4C3=O)c2)CC1 the results were SARS PLpro yeast 7.0%, AmpC detergent 0.4% and AmpC inh no detg -30.3%.
CCCCN(Cc1cccs1)S(=O)(=O)c1csc(C(N)=O)c1 was read as SARS PLpro yeast 0.9%, AmpC detergent 3.0%, AmpC inh no detg -25.7% and NS1 function inh -12.9%.
Screening C/C(=N\NC(=O)CSCc1ccccc1Cl)c1cccc(NC(=O)c2ccccc2)c1 returned SARS PLpro yeast 5.0%, AmpC detergent -4.9%, AmpC inh no detg 22.4µM*, FBPA Giardia inh 1.1% and NS1 function inh 1.4%.
For N=C1/C(=C\c2ccc(-c3cccc(C(=O)O)c3)o2)C(=O)N=C2SC=C(c3ccccc3)N12 the results were SARS PLpro yeast 0.2%, AmpC detergent 56.2µM*, AmpC inh no detg -38.5%, FBPA Giardia inh -17.5% and NS1 function inh 8.8%.
COc1ccc(NC(=O)c2cc(S(=O)(=O)Nc3ccc(OC)cc3)cs2)cc1 was read as SARS PLpro yeast 0.0%, AmpC detergent -5.0%, AmpC inh no detg 11.2µM*, FBPA Giardia inh -0.9% and NS1 function inh -7.6%.
`CCOC(=O)c1c(NC(=O)c2ccc(OC)c(OC)c2)sc2c1CCCCC2` gave AmpC detergent 5.1%.
Screening O=C(N/N=C(/CC(=O)c1cccs1)C(F)(F)F)c1ccc(O)cc1 returned SARS PLpro yeast 21.2%, AmpC detergent -5.8%, AmpC inh no detg 7.94µM*, FBPA Giardia inh 13.8% and NS1 function inh 18.2%.
CCN1CCN(c2nc(C)nc3c2sc(=S)n3C)CC1 was read as SARS PLpro yeast -18.1%, AmpC detergent inconclusive, AmpC inh no detg -24.4%, FBPA Giardia inh 17.7µM* and NS1 function inh -8.7%.
Screening Cc1ccc(C2=NN(S(=O)(=O)c3ccccc3)C(c3ccco3)C2)cc1 (stereo not given) returned SARS PLpro yeast -0.1%, AmpC detergent 10.5% and AmpC inh no detg -33.3%.
`CC1=C(CC/C(C)=N/NC(N)=S)C(C)(C)CCC1` gave SARS PLpro yeast 14.1µM*, AmpC detergent -4.5%, AmpC inh no detg -23.4%, FBPA Giardia inh inconclusive and NS1 function inh -9.0%.
For CCN(CC)C(=O)c1ccc(Oc2ccc([N+](=O)[O-])cc2Cl)cc1 the results were SARS PLpro yeast -2.1%, AmpC detergent -5.9%, AmpC inh no detg -2.2%[2.29 µM], FBPA Giardia inh 3.0% and NS1 function inh -35.0%.
For O=C(Nc1ncc(Cc2ccccc2Cl)s1)C1=NCCN1 the results were SARS PLpro yeast -106.9%, AmpC detergent -4.1%, AmpC inh no detg -26.2%, FBPA Giardia inh 9.5% and NS1 function inh -30.0%.
CC(C)=CCN1CCN(CCC2=C(C)CCCC2(C)C)CC1CCO (stereo not given) was read as SARS PLpro yeast -0.8%, AmpC detergent 5.6%, AmpC inh no detg 53.0%, FBPA Giardia inh 1.5% and NS1 function inh -4.1%.
For CCOc1ccc(NC(=O)CSc2nc(N3CCOCC3)nc(N3CCOCC3)n2)cc1 the results were SARS PLpro yeast 0.3%, AmpC detergent 2.5%, AmpC inh no detg 0.9% and NS1 function inh -6.8%.
For CC(=O)Nc1ccc(Nc2nc(-c3sc(NC(C)=O)nc3C)cs2)cc1 the results were SARS PLpro yeast 2.1%, AmpC detergent -5.4%, AmpC inh no detg 1.78µM*, FBPA Giardia inh -18.4% and NS1 function inh 9.0%.
Cc1ccc(SCc2cc(=O)[nH]c(/N=C(\N)Nc3ccccc3Sc3ccccc3)n2)cc1 was read as SARS PLpro yeast -7.8%, AmpC detergent inconclusive, AmpC inh no detg -21.7%, FBPA Giardia inh 1.3% and NS1 function inh 7.2%.
Screening COc1ccc(OC)c(CCNC(=O)Cn2sc3nc(C)cc(C)c3c2=O)c1 returned SARS PLpro yeast -18.3%, AmpC detergent 50.1µM*, AmpC inh no detg inconclusive, FBPA Giardia inh -5.4% and NS1 function inh inconclusive.
For Cc1ccnc(NC(=O)CCC(=O)N(CC(=O)NC(C)(C)C)c2ccc3c(c2)OCO3)c1 the results were SARS PLpro yeast -1.0%, AmpC detergent -10.9%, AmpC inh no detg 18.8%, FBPA Giardia inh 1.5% and NS1 function inh -4.6%.
Screening Cc1ccc(S(=O)(=O)NCc2ccc3c(c2)cc(C)n3C)cc1 returned SARS PLpro yeast -8.6%, AmpC detergent inconclusive, AmpC inh no detg 25.1µM*, FBPA Giardia inh -6.3% and NS1 function inh inconclusive.
CSCC(=O)Nc1nc(-c2ccc3c(c2)OCCO3)cs1 was read as SARS PLpro yeast -4.0%, AmpC detergent -2.5%, AmpC inh no detg -46.7% and FBPA Giardia inh -10.5%.
N#CCC(=O)c1ccccc1Oc1ccc(Cl)cc1 was read as SARS PLpro yeast -4.1%, AmpC detergent inconclusive, AmpC inh no detg 3.98µM* and FBPA Giardia inh -2.8%.
For O=C(/C=C/c1ccc([N+](=O)[O-])s1)N1CCN(c2ccccc2)CC1 the results were SARS PLpro yeast 1.0%, AmpC detergent -1.9%, AmpC inh no detg -7.7%, FBPA Giardia inh 3.0% and NS1 function inh -4.3%.
`O=C(CSc1nc2ccccc2n1CCc1ccccc1)N1CCOCC1` gave SARS PLpro yeast -14.1%, AmpC detergent -18.0%, AmpC inh no detg 81.2%, FBPA Giardia inh -0.9% and NS1 function inh -10.8%.
`COc1ccc(C(=O)Nc2cc(C)c3c(=O)oc4ccccc4c3n2)cc1` gave SARS PLpro yeast -0.4%, AmpC detergent inconclusive, AmpC inh no detg 8.91µM*, FBPA Giardia inh -0.1% and NS1 function inh 13.7%.
`O=C(CS(=O)(=O)c1c[nH]c2ccccc12)NC1CCCCC1` gave SARS PLpro yeast -2.2%, AmpC detergent -12.2%, AmpC inh no detg 0.501µM*, FBPA Giardia inh -2.3% and NS1 function inh -1.5%.
Screening Cc1cc(NC(=O)c2ccc(-c3ccccc3[N+](=O)[O-])o2)no1 returned SARS PLpro yeast 0.0% and AmpC inh no detg -32.0%.
For Cc1ccc(S(=O)(=O)Oc2cccc(/C=N/Nc3ccc(C(=O)O)cc3)c2)cc1 the results were SARS PLpro yeast 0.9%, AmpC detergent 4.3%, AmpC inh no detg -56.6%, FBPA Giardia inh 17.7µM* and NS1 function inh 2.7%.
`O=C(CSc1ncnc2c1oc1ccccc12)Nc1nc2ccccc2s1` gave SARS PLpro yeast -1.6%, AmpC detergent inconclusive, AmpC inh no detg 0.794µM*, FBPA Giardia inh 1.7% and NS1 function inh 0.3%.
`O=[N+]([O-])c1ccc(O)c(/C=N/Nc2nc3ccccc3[nH]2)c1` gave SARS PLpro yeast 11.2µM*, AmpC detergent inconclusive, AmpC inh no detg -24.7%, FBPA Giardia inh -10.7% and NS1 function inh 1.5%.
For CCC(Sc1nc2ccsc2c(=O)n1Cc1ccc(C(=O)O)cc1)C(=O)Nc1ccc(C)c(Cl)c1 (stereo not given) the results were SARS PLpro yeast 0.0%, AmpC detergent -0.8%, AmpC inh no detg 8.91µM* and NS1 function inh -19.2%.
Screening O=C1NC(=O)N(CCc2ccc(F)cc2)C(=O)/C1=C\C=C\c1ccccc1 returned SARS PLpro yeast 2.0%, AmpC detergent -2.0%, AmpC inh no detg 3.55µM* and FBPA Giardia inh 1.0%.

Screening results: PubChem BioAssay, National Center for Advancing Translational Sciences (NCATS)
